PKM2 act – increases activity of human pyruvate kinase M2; P14618; purified PKM2, Kinase-Glo ATP luminescence, activation; response scale: 0% is enzyme alone, no compound; Potency, µM (series often up to 57.5 µM), hits mostly activators; 260,000 tested, 0.34% active; also: nearly all actives have a fitted effect of over 55% in size
Target sequence (P14618 whole entry, looked up): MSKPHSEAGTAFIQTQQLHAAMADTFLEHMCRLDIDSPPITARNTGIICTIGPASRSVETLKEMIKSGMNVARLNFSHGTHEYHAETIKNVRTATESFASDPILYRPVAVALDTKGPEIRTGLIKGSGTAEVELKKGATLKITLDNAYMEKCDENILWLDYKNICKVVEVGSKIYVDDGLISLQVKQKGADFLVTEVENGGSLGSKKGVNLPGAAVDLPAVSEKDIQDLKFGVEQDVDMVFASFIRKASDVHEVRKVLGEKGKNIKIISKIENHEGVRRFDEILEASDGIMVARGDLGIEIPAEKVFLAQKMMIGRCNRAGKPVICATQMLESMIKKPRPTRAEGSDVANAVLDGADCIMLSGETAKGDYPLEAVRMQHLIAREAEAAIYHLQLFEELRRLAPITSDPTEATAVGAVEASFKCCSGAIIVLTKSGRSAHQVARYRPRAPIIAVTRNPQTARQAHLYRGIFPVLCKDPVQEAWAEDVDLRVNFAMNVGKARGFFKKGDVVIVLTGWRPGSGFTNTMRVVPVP
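hPK-M2, >95% pure; 0.1 mM ADP / 0.5 mM PEP final; imidazole pH7.2 buffer w/ 7 mM MgCl2, 50 mM KCl; 1 h RT; Kinase-Glo lum. Intermediate enzyme activity for dual inhibitor/activator qHTS.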
ClpP mod – qHTS Assay for Activators of ClpP; ATP-dependent Clp protease proteolytic subunit (Bacillus subtilis (strain 168)), P80244; purified B. subtilis ClpP, FRET peptide cleavage, 20 min; Potency, µM (highest dose often 57.5 µM); 340,000 tested, 1.9% active; AID 651965, 2013; active = well fitted falling curve with a large enough effect; inconclusive = small, poorly fitted or top-dose-only effect; inactive = no such curve, though single readings can be large or run the other way; also: the source files actives as falling curves though it sought activators and does not explain the sign; nearly all actives have a fitted effect of over 65% in size
Target sequence (P80244 whole entry, looked up): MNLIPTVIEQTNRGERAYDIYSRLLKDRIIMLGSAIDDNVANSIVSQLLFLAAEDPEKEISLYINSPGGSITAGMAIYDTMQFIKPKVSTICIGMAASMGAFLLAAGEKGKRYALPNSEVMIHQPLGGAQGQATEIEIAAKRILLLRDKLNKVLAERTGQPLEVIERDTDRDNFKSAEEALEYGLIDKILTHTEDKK
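Buffer: 100 mM Tris/HCl pH8, 100 mM KCl, 0.05% low protease BSA, 2.5% glycerol, 0.01% Tween-20. ClpP 10 microg/mL final; 20 min RT; delta FRET normalized to ADEP and DMSO controls.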
NPSR antag – antagonists of human neuropeptide S receptor cAMP signaling | CHO-NPSR cells, cAMP TR-FRET, antagonist mode | AID 1461 | Potency, µM (series often up to 38.3 µM), hits mostly inhibitors | 220,000 tested, 1% active; also: nearly all actives have a fitted effect of over 50% in size
IL-2 act – IL-2 activation; 360,000 tested, 0.065% active; IL-2 activation reporter assay, cell-based qHTS; stimulated with anti-CD3/CD4/CD28 beads; in transgenic mouse T cells; AID 652025; activation, % (series mostly up to about 46 µM); in the data active = activation above about 50%; inconclusive = mostly about 30% to 49%
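Readout is EGFP and DsRed signal by fluorescent plate cytometry after 18 h at 37 degrees C. Transgenic mouse T cells (750/well) received compound for 60 min before bead stimulation (anti-CD3, anti-CD4, anti-CD28); memory T cells served as non-tolerant control.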
Each line names hits and unclear results; the compound was inactive in the other large screens. Hits are enriched below; roughly 2% of the tested compounds scored in any of these assays. Unless noted, calls follow the shape of the dose curve; as a rule, active = well fitted curve in the direction sought with a large enough effect; inconclusive = small, poorly fitted or top-dose-only effect, or another doubt; inactive = no such curve, though single readings can be large; an effect the other way counts as inactive or inconclusive.

COc1ccc([C@H]2[C@H](C(=O)OC(C)(C)C)N3N=Cc4ccccc4C3C23C(=O)c2ccccc2C3=O)cc1OC (stereo partly drawn)	NPSR antag 7.9µM
CC(C)CNc1oc(-c2ccccc2Cl)nc1C#N	none (no result: ClpP mod)
O=C(COC(=O)CN1C(=O)NC2(CCCC2)C1=O)Nc1ccc(C(F)(F)F)cc1[N+](=O)[O-]	none (no result: PKM2 act, ClpP mod, NPSR antag)
COc1cc(OC)c(OC)cc1/C=N/NC(=S)NCC1CCCO1 (stereo not drawn)	ClpP mod 32µM
CCOc1ccc(NC(=O)CSc2nnnn2C2CC2)cc1S(=O)(=O)N1CCCC1	none (no result: PKM2 act, NPSR antag)
CCN(CC)c1nc(C#N)cc(-c2ccc(OC)cc2)n1	ClpP mod 35.5µM
COc1ccc(C(=O)/C(=C/N(C)C)S(=O)(=O)c2ccccc2)cc1	none (no result: ClpP mod)
CC#C[C@]1(O)CC[C@H]2[C@@H]3CCC4=CC(=O)CCC4=C3[C@@H](c3ccc(N(C)C)cc3)C[C@@]21C	NPSR antag 13µM
Cc1sc2ncnc(N3CCC(C(=O)NNC(=O)c4ccc(Cl)cc4)CC3)c2c1C	ClpP mod 13µM (no result: PKM2 act, NPSR antag)
O=C(Nc1ccccc1)C1CCN(S(=O)(=O)c2ccc3c(c2)CCCN3C(=O)C2CCC2)CC1	none (no result: PKM2 act, NPSR antag, IL-2 act)
O=C(Nc1ccc(OCC(F)(F)C(F)F)c(C(F)(F)F)c1)c1ccccc1O	ClpP mod inconclusive, NPSR antag 7.9µM
COc1ccc(Cn2c(C)nc3c(c2=O)c2nc4ccccc4nc2n3Cc2ccco2)cc1	ClpP mod inconclusive (no result: PKM2 act, NPSR antag)
O=C1C(Nc2ccccc2)=C/C(=N/S(=O)(=O)c2cccs2)c2ccccc21	ClpP mod 11.2µM
Cc1nc(NCc2ccco2)c(C#N)c2c1COC(C)(C)C2	ClpP mod inconclusive
COc1ccccc1/C=C/c1nc(C#N)c(NC2CCCCC2)o1	ClpP mod 2.8µM (no result: PKM2 act, NPSR antag, IL-2 act)
O=C1NC(Cc2ccccc2)C(=O)N1Cc1ccccc1 (stereo not drawn)	none (no result: PKM2 act, ClpP mod, NPSR antag)
N#C/C(=C\c1cc(Br)c(O)c(Br)c1)c1nc2ccccc2c(=O)[nH]1	ClpP mod 25µM (no result: PKM2 act, NPSR antag, IL-2 act)
CCN(CC)C(=O)CSc1nc2nc(C)cc(C)c2c(=O)[nH]1	ClpP mod 25µM
Cn1c(SCC(N)=O)nnc1-c1ccc(S(=O)(=O)N2CCCC2)cc1	none (no result: PKM2 act, ClpP mod, NPSR antag)
Cc1cc2n(n1)C(c1ccc(O)cc1)Nc1ccccc1-2 (stereo not drawn)	ClpP mod 28µM
COc1ccccc1Nc1nc2ccc(C)cc2cc1C#N	ClpP mod 25µM
CCNc1ccc(C(=O)O)cc1N	ClpP mod 25µM
CCOC(=O)CCc1c(C)nc2cc(-c3ccc(F)cc3)[nH]n2c1=O	ClpP mod 25.1µM
Cc1ccc(-n2nc3ccc(NC(=O)c4ccc5c(c4)OCO5)cc3n2)cc1	ClpP mod 14µM
CCc1nn2c(=O)cc(COC(=O)c3cccc(NC(=O)CCc4ccccc4)c3)nc2s1	ClpP mod 32µM (no result: PKM2 act, NPSR antag, IL-2 act)
COc1ccc(Br)cc1CNC(=O)CCC(=O)n1nc(C)c2ccccc21	none (no result: PKM2 act, NPSR antag)
COc1ccc(OCc2cc(C(=O)NCc3cccc(C)n3)no2)c(Cl)c1	none (no result: NPSR antag)
CCn1c(SCC(=O)NC2CCCC2)nc2c1c(=O)n(C)c(=O)n2C	none (no result: ClpP mod, NPSR antag)
CCOC(=O)c1snc2c(=O)[nH]cnc12	ClpP mod 28.2µM
O=C(c1ccc(S(=O)(=O)c2ccccc2Cl)c([N+](=O)[O-])c1)N1CCN(Cc2ccccc2)CC1	PKM2 act 11µM
CCN1CCc2c(C#N)c(N3CCCCC3)nc(NCc3ccccc3)c2C1	ClpP mod inconclusive, NPSR antag inconclusive
CCCc1nnc(NC(=O)c2cn(CC)c3cc(N4CCN(C)CC4)c(F)cc3c2=O)s1	none
O=C(CSc1nnc(NC(=O)c2ccc3c(c2)OCO3)s1)NCc1ccco1	ClpP mod 4.5µM
Cc1ccc2nc(-c3ccc(NC(=O)CN4C(=O)NC(C)(c5ccc(OC(F)F)cc5)C4=O)cc3)sc2c1 (stereo not drawn)	ClpP mod 14.1µM
FC(F)(F)c1cc(-c2ccco2)nc(NCCc2ccccc2)n1	ClpP mod 32µM
CCCCCc1nnc(NC(=O)OCCC)s1	none
COc1ccc(C(=O)OCC(N)=O)cc1[N+](=O)[O-]	ClpP mod 28.2µM
C=CCNc1nc(N2CCCCC2)c(C#N)c2c1CN(Cc1ccccc1)CC2	ClpP mod 28.2µM
COc1ccc(OC)c(/C=N/NC(=O)c2cc(-c3ccc(C)o3)nc3ccccc23)c1	PKM2 act 7.9µM
COc1cc(C(O)c2nc(/C=C/c3ccccc3)cs2)ccc1F (stereo not drawn)	none (no result: PKM2 act, NPSR antag)
Cc1ccc(CN(C)C(=O)c2ccccc2Oc2ccccc2)o1	PKM2 act 28µM
CCOC(=O)c1sc(C)c2c1NC(C)(c1ccccc1)NC2=O (stereo not drawn)	ClpP mod 32µM
O=C(NCCOC(=O)c1ccc(C(=O)OCCNC(=O)c2cccnc2)s1)c1cccnc1	PKM2 act 16µM
N#Cc1c(NCCO)nc(NCc2ccccc2)c2c1CCN(Cc1ccccc1)C2	ClpP mod 10µM, NPSR antag inconclusive
Cc1cc(C)nc(SCC(=O)Nc2ccc3c(c2)OCO3)n1	none (no result: NPSR antag)
O=S(=O)(c1ccccc1)N1CCN(c2nc(-c3cccs3)nc3ccccc23)CC1	ClpP mod inconclusive (no result: IL-2 act)
COc1cc2c(cc1NC(=O)COC(=O)C(CCSC)NC(=O)c1ccccc1Cl)oc1ccccc12 (stereo not drawn)	ClpP mod 25µM
O=C(O)CC1c2ccccc2C=Cc2ccccc21	ClpP mod inconclusive (no result: PKM2 act, NPSR antag)
N#CCCn1cc(/C=C2\NC(=S)N(c3ccccc3)C2=O)c(-c2ccc(-c3ccccc3)cc2)n1	none (no result: ClpP mod)
c1ccc2c(c1)[nH]c1c(N3CCN(C4CCCCC4)CC3)ncnc12	ClpP mod 32µM
O=C(Nc1ccc2c(c1)OCO2)c1cccc(S(=O)(=O)N2CCOCC2)c1	none (no result: PKM2 act, NPSR antag)
Cc1ccc(CN(C)C(=O)c2ccc(S(=O)(=O)N(C)c3ccccc3)cc2)o1	none (no result: PKM2 act, ClpP mod, NPSR antag)
CN(C)S(=O)(=O)Oc1ccccc1C(=O)Nc1ccc(F)cc1F	none (no result: ClpP mod)
CCCn1c(CCC(=O)O)ccc1-c1ccc(OC)cc1	ClpP mod 28µM, NPSR antag inconclusive
COc1ccc(/C=C/c2nc(C#N)c(NC3CCCCC3)o2)cc1OC	none (no result: PKM2 act, NPSR antag, IL-2 act)
CCOc1ccc(CNc2ccc3c(c2)ncn3C)cc1	ClpP mod 31.6µM
Cc1[nH]c(C)c(S(=O)(=O)N(C)Cc2ccccc2)c1C(=O)N1CCCCC1	none (no result: PKM2 act, NPSR antag)
Cc1ccc(C)c(NC(=S)NC(NC(=O)N(C)C)C(Cl)(Cl)Cl)c1 (stereo not drawn)	none
COc1ccc(S(=O)(=O)c2ccc(OC)c(OC)c2)cc1OC	ClpP mod 31.6µM
FC(F)(F)c1cccnc1-n1cncn1	none
Cc1cc2n(n1)C(c1ccco1)Nc1ccccc1-2 (stereo not drawn)	ClpP mod inconclusive
COc1ccc(-c2cc3nc(C)cc(N4CC(C)CC(C)C4)n3n2)cc1 (stereo not drawn)	ClpP mod 40µM
CCCc1nc2c(=O)n(C)c(=O)nc-2n(C)n1	NPSR antag 7.9µM (no result: ClpP mod)
COC(=O)c1nn(-c2ccccc2)c(Sc2ccc(Cl)cc2)c1/C=N/O	none
COc1ccc(CNC(C)C2COc3ccccc3O2)c(OC)c1 (stereo not drawn)	ClpP mod 28µM

Compound activity (PubChem BioAssay)
